Values without a mark were called inactive.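 Rule for the calls: active = MAPPIT score above the 99th percentile of random reference set scores in the same batch; inactive = at or below it.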
What was measured:
Test in all cases: MAPPIT interaction score (arbitrary units); higher = stronger binary interaction signal, active = hit call of the paper
[1] = target: CG12768; settings: MAPPIT configuration: N-N; pair source set: Curagen_low_conf
[2] = target: CG8281; settings: MAPPIT configuration: N-N; pair source set: screen_1
[3] = target: CG12567; settings: pair source set: RRS
[4] = target: CG14664; settings: pair source set: RRS
[5] = target: DIP1; settings: MAPPIT configuration: N-N; pair source set: screen_2
[6] = target: GstZ2; settings: pair source set: RRS
[7] = target: CG12863; settings: MAPPIT configuration: N-N; pair source set: Curagen_high_conf
[8] = target: CG12343; settings: MAPPIT configuration: N-N; pair source set: DPIM
[9] = target: CG12470; settings: MAPPIT configuration: N-N; pair source set: Finley_Y2H
[10] = target: CG12576; settings: MAPPIT configuration: N-C; pair source set: screen_4
[11] = target: CG13887; settings: MAPPIT configuration: N-C; pair source set: screen_3
[12] = target: CG6845; settings: MAPPIT configuration: N-C; pair source set: screen_4
[13] = target: Tim17b2; settings: MAPPIT configuration: N-C; pair source set: screen_4
[14] = target: CG1246; settings: MAPPIT configuration: N-N; pair source set: DPIM
[15] = target: CG30355; settings: MAPPIT configuration: N-C; pair source set: screen_4
[16] = target: Vha16-2; settings: MAPPIT configuration: N-C; pair source set: screen_3
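Note: HEK293T cells with Epo stimulation, STAT-responsive firefly luciferase reporter, fold induction versus unstimulated cells divided by the larger fold induction of two negative controls lacking either bait or prey.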

B1: dod (protein)
chain: MPDAEQLPDGWEKRTSRSTGMSYYLNMYTKESQWDQPTEPAKKAGGGSAGGGDAPDEVHCLHLLVKHKGSRRPSSWREANITRTKEEAQLLLEVYRNKIVQQEATFDELARSYSDCSSAKRGGDLGKFGRGQMQAAFEDAAFKLNVNQLSGIVDSDSGLHIILRKA
[1]
  MAPPIT interaction score: 0.142
[2]
  MAPPIT interaction score: -0.114

B2: Adar (protein)
chain: MKFDSRVMLNSANNNSPQHPVSAPSDINMNGYNRKLPQKRGYEMPKYSDPKKKMCKERIPQPKNTVAMLNELRHGLIYKLESQTGPVHAPLFTISVEVDGQKYLGQGRSKKVARIEAAATALRSFIQFKDGAVLSPLKPAGNLDFTSDEHLENGIENLSSSKMFEIIQTMLTEKLSNPTSLEQPTFCMSQNVSKSAITVDGQKKVPDKGPVMLLYELFNDVNFECINIDGAQNNCRFKMTVTINEKKFDGTGPSKKTAKNAAAKAALASLCNISYSPMVVPQKNVPLPIDDKSSSMELPQIHADTIGRLVLEKFMEVIKGQEAYSRRKVLAGIVMTENMNFCEAKVISVSTGTKCVSGEHMSVNGAVLNDSHAEIVSRRCLLKYLYAQLDLQCNQATAYQSIFVRNTDGQYPYKLKSGVHFHLYINTAPCGDARIFSPHENDTGVDKHPNRKARGQLRTKIESGEGTIPVKSSDGIQTWDGVLQGQRLLTMSCSDKIARWNIVGIQGSLLSSIIEPVYLHSIVLGSLLHPEHMYRAVCGRIEKSIQGLPPPYHLNKPRLALVTSAEPRNQAKAPNFGINWTIGDTELEVVNSLTGRTIGGQVSRITKQAFFVKYGFLMANLPGILVRKVTTDYGQTKANVKDYQIAKLELFSAFKREDLGSWLKKPIEQDEFGLAE
[3]; MAPPIT configuration: N-C
  MAPPIT interaction score: 0.742
[3]; MAPPIT configuration: N-N
  MAPPIT interaction score: 1.87
[4]; MAPPIT configuration: N-C
  MAPPIT interaction score: -0.248
[4]; MAPPIT configuration: N-N
  MAPPIT interaction score: 0.297
[5]
  MAPPIT interaction score: -0.0973
[6]; MAPPIT configuration: N-C
  MAPPIT interaction score: 0.124
[6]; MAPPIT configuration: N-N
  MAPPIT interaction score: -0.194

B3: Rab26 (protein)
chain: MASTAVGLGGGEGDPGAGGPPAGSAHPDDASSMSDDVFEDAETTQARIEELRRRPFGDGSYNPPAAPASVSASITTTTTQQQQQHHNPSHHHQSSHHQPSHHHHHHHHSQLSLTGSHHYHDDAIMAPVQRSATGYPGYRPSREAMQMYAYGTDDYDDDYNDGWRSYRYDEVDMHPAPSNAHQQPFDDTVNHKTILLGDSGVGKTSFLVKYNTGEFRLGSFSATVGIALTNKVVVVDGTRVKLQIWDTAGQERFRSVTHAYYRDAHALLLLYDVTNKTTYDNIRAWLGEIREYAQEDVVIVLIGNKADCSGSERQVKREDGERLGREHNVPFMETSAKTGLNVELSFTAVARQLKSRGYEHGDDGKFNVHDFVRDNTKARSVCAQCRNM
[7]
  MAPPIT interaction score: 1.43

B4: CG8745 (protein)
chain: MPFAHEQLNLVASEQLSKTETIKLRNQHIGQACQLFYRSDPLKIVRGQGQYMFDEEGTRYLDCINNVAHVGHCHPEVVRAGALQMATISTNNRFLHDELVQCARTLTSKMPEPLSVCFFVNSGSEANDLALRLARNFTKRQDVITLDHAYHGHLQSVMEVSPYKFNQPGGEAKPDYVHVAPCPDVYGGKFTDKMYPDADMGALYAQPIEEICQKQLAKGQGVAAFIAESLQSCGGQILPPAGYFQAVYDAVRSAGGVCIADEVQVGFGRVGSHYWAFETQNVIPDIVCVAKPMGNGHPVGAVVTTPEIAQAFHATGVAYFNTYGGNPVSCAIANAVMRVIEEEGLQQKALVLGDYLLEECNRLKQEFECIGDVRGAGLFVGIELVQDRKERIPDKKAAHWVVNRMKQLHRVLVSSDGPNDNVIKLKPPMCFNRENADEFLLGFRECLTAVMQERLASATSAAMAATSGVIATATETLANKTKLFERQDRLIKSV
[8]
  MAPPIT interaction score: 0.219

B5: SNRPG (protein)
chain: MSKAHPPEVKKYMDKRMMLKLNGGRAVTGILRGFDPFMNVVLDDTVEECKDNTKNNIGMVVIRGNSIVMVEALDRV
[9]
  MAPPIT interaction score: 2.32

B6: Tsf2 (protein)
chain: MASSLVFVALVGALCFTLANAQHHYDEHKTTRMVWCTKSQAEQYKCQNLTVAIERDRALFDEVFLNLTCFMAYSADECIHHIDREKAHITTLDAGDVFTAGRYNSLIPIMQEKLEGGFADYQSVAVIKKGSLPDLNNLRDMRNKRVCFPWVGSLAGWIVPIHTLQREGGMEVVDCNNQVKTAASYFNNSCAVYSLSDKHNPIGDNSDKLCTLCTGKIPGGRCSSADPYFGYEGAFKCLLEKGDVAFLRHSTVNEMLQTTEFKNIAPDTFELLCRDGRRASINDYRQCNWGQVPADAIVTSSARSFSDRKQYQQFLKRIAELYSDGTRDDQSRQGGQSFNSRNNINDQNAYGQFDNNDPYRTQNQYDQYRSERLDSSFAEERNQQDGTNTSILYEKFRIFESKRYGKPNLLFQDSSRALTVIPEDDQSFTKYLGPAINFIYGIRECPVPAMTLCVTSENELDKCIKMRTALKAHLLKPELICKKMHSHINCMQFIEAGKADISVFDAGDVYTGGLNYDLVPFMSEVYNLGEPEYYVVAVAKEDDPDTELTYLKGKNTCHTGINTAAGWTYPMALFISNGWIRPYGCDSVRAAAEYFTKSCVPGAISNEYNTGVPYDSMCDLCHGTSYRYCRRDASEEYYGHTGAFRCLVEGGGHVAFMKHTTVMESTGGKRKEWWARNALNDDFELLCTDGTRAEIQDYKRCNLGKVKANAVVTRGGVNYNETQMNAYINLLTYAQQLYGRKEVDAFSFSMFSSPIGHYDLIFQDATRQLQVIPPNKRRYDAYLGSDFMRARRITDCYAGASQLALSVGLLLVGSLVAML
[10]
  MAPPIT interaction score: 0.0626
[11]
  MAPPIT interaction score: -0.181
[12]
  MAPPIT interaction score: 0.127
[13]
  MAPPIT interaction score: 0.851

B7: Vha68-2 (protein)
chain: MSNLKRFDDEERESKYGRVFAVSGPVVTAEAMSGSAMYELVRVGYYELVGEIIRLEGDMATIQVYEETSGVTVGDPVLRTGKPLSVELGPGIMGSIFDGIQRPLKDINELTESIYIPKGVNVPSLSRVASWEFNPLNVKVGSHITGGDLYGLVHENTLVKHKMIVNPRAKGTVRYIAPSGNYKVDDVVLETEFDGEITKHTMLQVWPVRQPRPVTEKLPANHPLLTGQRVLDSLFPCVQGGTTAIPGAFGCGKTVISQALSKYSNSDVIIYVGCGERGNEMSEVLRDFPELSVEIDGVTESIMKRTALVANTSNMPVAAREASIYTGITLSEYFRDMGYNVSMMADSTSRWAEALREISGRLAEMPADSGYPAYLGARLASFYERAGRVKCLGNPEREGSVSIVGAVSPPGGDFSDPVTSATLGIVQVFWGLDKKLAQRKHFPSINWLISYSKYMRALDDFYDKNFPEFVPLRTKVKEILQEEEDLSEIVQLVGKASLAETDKITLEVAKLLKDDFLQQNSYSSYDRFCPFYKTVGMLRNIIDFYDMARHSVESTAQSENKITWNVIREAMGNIMYQLSSMKFKDPVKDGEAKIKADFEQLHEDLQQAFRNLED
[14]
  MAPPIT interaction score: -0.102

B8: Cys (protein)
chain: MNVVKSLCILGLVLVSLIATQAADEQVVGGVSQLEGNSRKEALELLDATLAQLATGDGPSYKAINVTSVTGQVVAGSLNTYEVELDNGSDKKQCTVKIWTQPWLKENGTNIKIKCSGDDGELDRTW
[10]
  MAPPIT interaction score: -0.0839
[15]
  MAPPIT interaction score: 2.13
[16]
  MAPPIT interaction score: 0.0929

Source: the supplement of paper PMC10105736
